Laboratory results taken from article PMC4336329 (PLoS ONE, 2015).
In all, about 310,000 compounds went through this assay and about 14,000 (4.5%) showed an effect of 50% or more. Effects have a minus sign here. This is one part of a sample in which strong results are shown more often than they occur.

target: human ether-à-go-go-related gene (hERG) potassium channel (human, UniProt Q12809); test: primary screen, population patch clamp on CHO cells stably expressing hERG; higher = less effect of the substance
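Note: peak tail current of the secondary pulse compared with the same well before compound.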

Chain of human ether-à-go-go-related gene (hERG) potassium channel (Q12809 whole entry, looked up): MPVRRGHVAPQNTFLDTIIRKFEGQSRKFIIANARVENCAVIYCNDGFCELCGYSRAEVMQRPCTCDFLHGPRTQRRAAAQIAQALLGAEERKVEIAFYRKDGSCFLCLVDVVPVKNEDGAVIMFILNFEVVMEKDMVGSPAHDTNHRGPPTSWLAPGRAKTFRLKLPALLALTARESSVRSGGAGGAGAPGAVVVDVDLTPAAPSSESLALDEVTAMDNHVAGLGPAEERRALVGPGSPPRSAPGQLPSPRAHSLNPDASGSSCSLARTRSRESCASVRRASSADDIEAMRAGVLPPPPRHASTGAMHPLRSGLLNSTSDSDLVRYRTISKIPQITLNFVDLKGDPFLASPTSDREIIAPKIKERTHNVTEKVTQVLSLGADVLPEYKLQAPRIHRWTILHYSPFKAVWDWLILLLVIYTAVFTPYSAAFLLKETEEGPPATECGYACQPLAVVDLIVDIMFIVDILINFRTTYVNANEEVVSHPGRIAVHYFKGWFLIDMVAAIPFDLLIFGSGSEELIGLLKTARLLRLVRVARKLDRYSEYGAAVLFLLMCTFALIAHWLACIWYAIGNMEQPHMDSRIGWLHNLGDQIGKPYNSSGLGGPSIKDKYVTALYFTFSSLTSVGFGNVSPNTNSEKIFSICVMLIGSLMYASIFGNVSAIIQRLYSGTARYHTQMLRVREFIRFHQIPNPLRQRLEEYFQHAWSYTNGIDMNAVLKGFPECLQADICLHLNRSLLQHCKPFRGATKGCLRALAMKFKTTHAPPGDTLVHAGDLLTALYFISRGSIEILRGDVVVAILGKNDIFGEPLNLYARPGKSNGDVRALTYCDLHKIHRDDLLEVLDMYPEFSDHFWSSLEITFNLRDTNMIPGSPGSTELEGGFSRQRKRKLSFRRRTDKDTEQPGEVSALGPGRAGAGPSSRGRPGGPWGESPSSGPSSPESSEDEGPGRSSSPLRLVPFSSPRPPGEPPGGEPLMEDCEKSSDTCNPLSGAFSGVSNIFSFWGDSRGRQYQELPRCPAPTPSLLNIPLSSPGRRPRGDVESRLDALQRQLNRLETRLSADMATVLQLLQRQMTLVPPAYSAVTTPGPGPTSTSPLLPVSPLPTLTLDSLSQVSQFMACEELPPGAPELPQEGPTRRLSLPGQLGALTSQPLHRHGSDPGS

| SMILES | hERG current change (%, negative = inhibition) at 10uM |
| --- | --- |
| Cl.N=c1n(CCCOc2ccc(F)cc2)c2ccccc2n1CC(N)=O | -41.6% |
| O=S(=O)(Nc1ccc(N2CCOCC2)cc1)c1ccc(F)cc1 | 4.3% |
| COc1ccc(CN2C(=O)CCC2(C)C(=O)NC2CCCCCC2)cc1 (stereo not shown) | -13.8% |
| O=C(COc1ccc(Cl)cc1)N1CCCCCCC1 | -12.2% |
| CC(=O)Nc1ccc(S(=O)(=O)NCc2ccccn2)cc1 | 9.6% |
| CCc1cc(C(c2ccccn2)N2CCN(C)CC2)c(NC(=O)c2ccccc2)s1 (stereo not shown) | -59.1% |
| CCN1CCN(c2ncnc3sc(C)c(-c4ccccc4)c23)CC1 | -57.1% |
| CCCCC(=O)NC1(C(F)(F)F)C(=O)Nc2c1c(=O)n(C)c(=O)n2C (stereo not shown) | -4.15% |
| COc1ccc(N(CC(=O)NCCOc2ccccc2)S(=O)(=O)c2ccc(C)cc2)cc1 | -54.8% |
| Clc1ncc(Cn2cccn2)s1 | 10.5% |
| O=C(O)CC1SC(N/N=C/c2ccc(Br)cc2)NC1=O (stereo not shown) | 6.6% |
| O=C(c1ccco1)N1CCN(c2cc(C(F)(F)F)nc3ncnn23)CC1 | -16.7% |
| Cc1ccc(-c2nn(Cc3ccccc3)cc2C=O)cc1C | -13.9% |
| COc1ccc(C(=O)N/N=C/c2ccc(OC(=O)c3cccc4ccccc34)c([N+](=O)[O-])c2)cc1 | 3.57% |
| NNC(=O)CN1C(CN2CCOCC2)=Nc2ccc(Br)cc2C1c1ccccc1 (stereo not shown) | -48.9% |
| CCCCn1c(=NC(C)=O)c(C#N)cc2c(=O)n3cccc(C)c3nc21 | -31% |
| Cc1cc(C)cc(NC(=O)CCCSc2nc3ccccc3[nH]2)c1 | -2.7% |
| CCN(CC(=O)Nc1ccccc1C(F)(F)F)C(=O)CCOc1ccc(C)cc1 | -13.1% |
| COc1ccc(S(=O)(=O)NCC(c2ccc3c(c2)OCO3)N2CCOCC2)cc1 (stereo not shown) | -6.41% |
| OC(C#CCN1CCCC1)(c1ccccc1)c1cccc(F)c1 (stereo not shown) | -16.7% |
| c1ccc(-c2nc(NCCCn3ccnc3)c3ccccc3n2)cc1 | -59.3% |
| Cc1cc(OC(=O)c2cccs2)ccc1C(C)C | 12.1% |
